Measurements from PubChem BioAssay AID1619 (SRMLSC, 2009).
About 830 (0.38%) of roughly 220,000 compounds were called active.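 The calls were made as follows: active = compound inhibiting the enzyme by more than half at any dose during confirmatory dose-response retesting; inconclusive = strong single-dose inhibitors picked by rank but not retested; inactive = the rest.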 The list is a sample of the results. Potency and affinity values are given separately.

biological target: Leucine aminopeptidase (Plasmodium falciparum (isolate 3D7)) (UniProt Q8IL11); assay: P. falciparum M17LAP inhibitors, primary screen, biochemical, fluorogenic H-Leu-NHMec substrate, 1536-well (AID 1619); details: recombinant M17LAP, H-Leu-NHMec fluorogenic kinetic assay; at 30 µM; hits give high values;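 also: plate controls were full reaction with DMSO carrier for no effect and no enzyme background for full effect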
Sequence (Q8IL11 whole entry, looked up): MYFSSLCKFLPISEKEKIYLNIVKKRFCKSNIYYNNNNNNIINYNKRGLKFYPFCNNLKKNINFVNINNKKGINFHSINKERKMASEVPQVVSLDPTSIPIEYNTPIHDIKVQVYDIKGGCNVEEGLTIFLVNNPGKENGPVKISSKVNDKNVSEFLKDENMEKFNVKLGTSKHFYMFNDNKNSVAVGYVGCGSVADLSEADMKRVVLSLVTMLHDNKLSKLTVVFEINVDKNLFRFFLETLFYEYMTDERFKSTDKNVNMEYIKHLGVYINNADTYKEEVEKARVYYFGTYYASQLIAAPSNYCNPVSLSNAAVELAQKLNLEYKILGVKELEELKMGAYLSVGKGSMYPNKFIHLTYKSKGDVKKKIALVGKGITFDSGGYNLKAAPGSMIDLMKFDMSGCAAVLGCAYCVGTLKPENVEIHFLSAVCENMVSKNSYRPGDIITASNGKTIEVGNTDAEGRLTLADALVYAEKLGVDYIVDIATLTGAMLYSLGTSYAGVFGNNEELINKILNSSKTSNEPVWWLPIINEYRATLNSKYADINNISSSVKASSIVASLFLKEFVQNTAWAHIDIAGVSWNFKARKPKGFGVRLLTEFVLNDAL

inhibition, inactive:
O=C(Cc1csc(N2CCOCC2)n1)N/N=C/c1ccc(F)cc1 45.5%, COc1ccccc1NC(=O)Nc1cc(C(C)C)ccc1C 3.16%, COc1cc(/C=C2/NC(=O)N(Cc3ccccc3F)C2=O)ccc1O -1.31%, CCOc1cc(/C=C2\C(=O)N(CCc3ccc(OC)c(OC)c3)C(C)=C2C(=O)OC)ccc1O 7.43%, COc1ccc(C(=O)Nc2ccc(Cl)cc2C(=O)NCCN2CCOCC2)cc1 5.43%, Cc1ccc(S(=O)(=O)NNC(=O)CC#N)cc1 5.13%, COc1cc(/C=C2\SC(=N)N(c3ccc4c(c3)OCO4)C2=O)cc(OC)c1O 1.69%, Cc1cccc(NC(=O)CN2C(=O)S/C(=C\c3ccc(-c4cccc(C(=O)O)c4C)o3)C2=O)c1 4.08%, COc1ccccc1N1C(=N)S/C(=C\c2ccc(-c3ccccc3C(=O)O)o2)C1=O 61.1%, N=C1S/C(=C\c2ccco2)C(=O)N1c1ccc2c(c1)OCO2 6.49%, O=C(COC(=O)Cc1ccc(Br)cc1)NCC1CCCCC1 1.79%, CCOC(=O)N1CCN(C(=O)CSc2ccc(-c3cccnc3)nn2)CC1 -5.54%, Cc1c(O)ccc(-c2n[nH]c(C(=O)O)c2-c2nc3ccccc3s2)c1O -2.67%, Oc1ccc(-c2nc3ccccc3s2)c(O)c1 -4.82%, Cc1nc2ccccn2c1C(=O)CSc1ccccc1 24.3%, CCOC(=O)Cc1n[nH]c(=O)c2ccccc12 1.58%, O=C(NCc1ccccn1)c1cc(-c2ccccc2)on1 8.29%, CCOC(=O)CSc1nnc(-c2ccoc2C)n1-c1ccc(C)cc1 14.1%, CCOC(=O)CSc1nnc(-c2ccco2)n1-c1ccccc1 11.8%, COC(=O)CSc1nnc(-c2ccco2)n1-c1ccc(C)cc1 13.9%, CC(C)OC(=O)CSc1nnc(-c2ccco2)n1N 6.79%, Cc1ccc(OCCn2c(=O)oc3ccc(C)cc32)cc1 13.7%, Cn1c(SCC(N)=O)nnc1C1CCN(C(=O)NC2CCCCC2)CC1 -3.93%, COc1ccc(OC)c(NC(=O)C2CC(C)=C(C)CC2C(=O)O)c1 (stereo unspecified) 34.4%, COc1ccc(C(C)(C)C)cc1NC(=O)C1C2C=CC(C2)C1C(=O)O (stereo unspecified) 7.82%, COc1ccc(OC)c(NC(=O)C2CCCCC2C(=O)O)c1 (stereo unspecified) 40.9%, COc1ccc(C)cc1NC(=O)C1CCCCC1C(=O)O (stereo unspecified) 52.8%, COc1ccc2cc(C(c3nnnn3CCc3ccccc3)N3CCCC(C)C3)c(=O)[nH]c2c1 (stereo unspecified) 10.6%, CCCCNS(=O)(=O)c1ccc(S(=O)(=O)N2CCC3(CC2)OCCO3)cc1 -5.01%, COC(=O)C1=C(NC(=O)COc2ccc(Cl)cc2Cl)CCS1 49.6%, CC(C)(C)S(=O)(=O)/C(C#N)=N/Nc1ccc(C#N)cc1 19.9%, CC(C)(C)S(=O)(=O)/C(C#N)=N/Nc1ccc(Cl)cc1 12.6%, CC(C)(C)S(=O)(=O)/C(C#N)=N/Nc1ccc(S(N)(=O)=O)cc1 16.4%, CC(C)(C)c1ccc(N/N=C(\C#N)S(=O)(=O)C(C)(C)C)cc1 23.4%, CC(C)(C)S(=O)(=O)/C(C#N)=N/Nc1ccc(S(C)(=O)=O)cc1 43.2%, COc1ccc(N/N=C(/C#N)S(=O)(=O)C(C)(C)C)cc1 5.23%, Cn1c(SCc2ccc(Cl)cc2)nc(C(F)(F)F)cc1=O -4.09%, CCN(CC)C(=O)C(=O)c1cn(CC(=O)NCC2CCCO2)c2ccccc12 (stereo unspecified) -6.14%, Cc1cccc(NC(=O)c2nc[nH]c2C(=O)NCC(=O)OC(C)(C)C)c1 -3.35%, O=C(NCC1CCCO1)c1csc(Nc2cccc3ccccc23)n1 (stereo unspecified) 4.77%, O=C(COc1cccc(NC(=O)c2ccco2)c1)c1ccccc1 -14.2%, O=C(NCCN1CCOCC1)c1ccc(NC(=O)C2COc3ccccc3O2)cc1 (stereo unspecified) 3.85%, CCOc1ccc(-n2c(COc3ccccc3)nnc2SCC(N)=O)cc1 -3.38%, Cc1ccc(NC(=O)Cn2nc(C)c3ccccc3c2=O)cc1 23.3%, Cc1nn(CC(=O)Nc2ccccc2)c(=O)c2ccccc12 20%, CC1=C(C)CC(C(=O)NNC(=O)c2ccccc2)C(C(=O)O)C1 (stereo unspecified) 32.1%, CC(C)(C)C1CCc2c(C(=O)NNC(=O)/C=C/C(=O)O)csc2C1 (stereo unspecified) 43.8%, Cc1scc(C(=O)NNC(=O)CCC(=O)O)c1C 1.05%, CCNC(=S)NNC(=O)c1csc2c1CCC(C)C2 (stereo unspecified) -1.92%, CC1=C(C)CC(C(=O)NNC(=O)c2csc(C)c2C)C(C(=O)O)C1 (stereo unspecified) 44.2%, CC(C)(C)C1CCc2c(C(=O)N/N=C/c3cccs3)csc2C1 (stereo unspecified) 1.12%, COCc1cc(C)nc(SCc2nc3ccccc3c(=O)[nH]2)c1C#N -5.07%, CCOC(=O)c1cc(-c2ccccc2)sc1NC(=O)C(C)N1C(=O)c2ccccc2C1=O (stereo unspecified) -1.18%, Nc1cc(-c2ccco2)no1 -0.59%, O=C1c2[nH]nc(-c3ccccc3O)c2C(c2ccccc2F)N1Cc1ccco1 (stereo unspecified) 16%, O=C(C(c1ccccc1)c1ccccc1)N1CCN(c2ccccn2)CC1 4.89%, COc1ccc2sc(N3C(=O)CC(Cc4cccc(C)c4)C3=O)nc2c1 (stereo unspecified) 29.4%, CC(=O)c1nc(N2C(=O)C3CC=C(C)CC3C2=O)sc1C (stereo unspecified) 7.37%, CCOC(=O)/C(=C\c1ccc([N+](=O)[O-])o1)NC(=O)c1ccccc1 -88.3%, O=C(Cc1cn(Cc2cccc(Cl)c2)c2ccccc12)N1CCCCCC1 -20.4%, O=c1c2c3c(sc2nc2sc(CN4CCCCC4)cn12)CCCC3 -6.38%
